Measurements reported in PubChem BioAssay (EPA / NIEHS).
Activity calls are given as the source filed them. Rule for the calls: active = hit-call score of the fitted dose curve at least 0.9, where 1 is the maximum; inactive = score below 0.9.

Tests used:
Details in all cases: mRNA level, 48 h; actives raise or lower the signal
[1] = read-out: Cytochrome P450 7A1 (Homo sapiens) (UniProt P22680); assay: LTEA_HepaRG_CYP7A1: Life Technologies and Expression Analysis (LTEA) Assay for Cytochrome P450 7A1 (CYP7A1) using HepaRG (AID 2283496)
In short: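 Using 0.5% DMSO as vehicle and baseline, chemicals were tested in duplicate over an 8-point range from 100 uM on HepaRG cells for 48 h; qRT-PCR signals were normalised to ACTB, GAPDH and POLR2A.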

[2] = read-out: Glutathione S-Transferase (GSTA2), GSTA2 (gene 2939); assay: LTEA_HepaRG_GSTA2: Life Technologies and Expression Analysis (LTEA) Assay for Glutathione S-Transferase (GSTA2) using HepaRG (AID 2283497)
In short: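 GSTA2 transcript levels came from Fluidigm TaqMan qRT-PCR normalized to three housekeeping genes, fitted in both directions against DMSO. HepaRG cultures received chemicals for 48 h in serum-free induction medium (0.5% DMSO), 8 half-log concentrations up to 100 uM, duplicate.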

[3] = read-out: Glutamate-cysteine ligase catalytic (GCLC), GCLC (gene 2729); assay: LTEA_HepaRG_GCLC: Life Technologies and Expression Analysis (LTEA) Assay for Glutamate-cysteine ligase catalytic (GCLC) using HepaRG (AID 2283498)
In short: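 Expression by TaqMan qRT-PCR, normalized to three housekeeping genes (ACTB, GAPDH, POLR2A), with up- or down-regulation fitted against DMSO. HepaRG cells dosed in duplicate for 48 h with 8 half-log concentrations up to 100 uM, vehicle 0.5% DMSO.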

[4] = read-out: growth arrest and DNA damage 45 (GADD45G), GADD45G (gene 10912); assay: LTEA_HepaRG_GADD45G: Life Technologies and Expression Analysis (LTEA) Assay for growth arrest and DNA damage 45 (GADD45G) using HepaRG (AID 2283499)
In short: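 Differentiated human HepaRG cells, 48 h post-plating, exposed 48 h in serum-free induction medium to 8 half-log concentrations (top 100 uM, 0.5% DMSO) in duplicate. GADD45G mRNA measured by Fluidigm TaqMan qRT-PCR, normalized to ACTB, GAPDH, POLR2A; bidirectional fit versus DMSO.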

[5] = read-out: Glutamate-cysteine ligase regulatory (GCLM), GCLM (gene 2730); assay: LTEA_HepaRG_GCLM: Life Technologies and Expression Analysis (LTEA) Assay for Glutamate-cysteine ligase regulatory (GCLM) using HepaRG (AID 2283500)
In short: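 In this multiplexed HepaRG gene-expression assay, GCLM mRNA change after 48 h treatment (8 concentrations, max 100 uM) was scored against DMSO by bidirectional curve fitting.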

[6] = read-out: Glutathione S-transferase M3 (GSTM3), GSTM3 (gene 2947); assay: LTEA_HepaRG_GSTM3: Life Technologies and Expression Analysis (LTEA) Assay for Glutathione S-transferase M3 (GSTM3) using HepaRG (AID 2283501)
In short: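 Differentiated human HepaRG cells were exposed in duplicate for 48 h in serum-free induction medium, 8 points from 100 uM top in half-log steps, 0.5% DMSO. GSTM3 mRNA was measured by TaqMan qRT-PCR, normalized to ACTB, GAPDH and POLR2A; bidirectional fit versus DMSO.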

[7] = read-out: Hypoxia-inducible factor 1-alpha (Homo sapiens) (UniProt Q16665); assay: LTEA_HepaRG_HIF1A: Life Technologies and Expression Analysis (LTEA) Assay for Hypoxia-inducible factor 1 (HIF1A) Trancription factor using HepaRG (AID 2283503)
In short: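 Gain- or loss-of-signal HIF1A mRNA changes are fitted against a DMSO baseline. HepaRG cultures receive eight concentrations, highest 100 uM, for 48 h in serum-free induction medium with 0.5% DMSO.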

[8] = read-out: 3-Hydroxy-3-Methylglutaryl-CoA Synthase 2 (HMGCS2), HMGCS2 (gene 3158); assay: LTEA_HepaRG_HMGCS2: Life Technologies and Expression Analysis (LTEA) Assay for 3-Hydroxy-3-Methylglutaryl-CoA Synthase 2 (HMGCS2) using HepaRG (AID 2283504)
In short: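 Human HepaRG cells in serum-free induction medium were exposed in duplicate for 48 h to 8-point half-log series from 100 uM top in 0.5% DMSO. HMGCS2 mRNA measured by TaqMan qRT-PCR, normalised to ACTB, GAPDH, POLR2A; bidirectional fit versus DMSO.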

HGF (gene 3082) = assay: LTEA_HepaRG_HGF: Life Technologies and Expression Analysis (LTEA) Assay for Hepatocyte Growth Facto (HGF) using HepaRG (AID 2283505)
In short: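 Differentiated HepaRG cells in serum-free induction medium exposed 48 h in duplicate, 8 half-log concentrations from 100 uM in 0.5% DMSO. HGF mRNA by qRT-PCR, normalised to ACTB, GAPDH, POLR2A; bidirectional fitting.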

[9] = read-out: Insulin Like Growth Factor 1 (IGF1), IGF1 (gene 3479); assay: LTEA_HepaRG_IGF1: Life Technologies and Expression Analysis (LTEA) Assay for Insulin Like Growth Factor 1 (IGF1) using HepaRG (AID 2283506)
In short: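 Endpoint: IGF1 mRNA change by qRT-PCR, housekeeping-normalized, fitted bidirectionally relative to 0.5% DMSO vehicle. Human HepaRG cells were treated 48 h in serum-free induction medium, eight half-log concentrations topping at 100 uM.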

[10] = read-out: Intercellular Adhesion Molecule 1 (ICAM1), ICAM1 (gene 3383); assay: LTEA_HepaRG_ICAM1: Life Technologies and Expression Analysis (LTEA) Assay for Intercellular Adhesion Molecule 1 (ICAM1) using HepaRG (AID 2283507)
In short: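 Differentiated human HepaRG cells in serum-free induction medium exposed 48 h in duplicate to 8 half-log concentrations (top 100 uM, 0.5% DMSO). ICAM1 mRNA quantified by TaqMan qRT-PCR, normalized to ACTB, GAPDH and POLR2A; bidirectional fitting versus DMSO.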

[11] = read-out: Interleukin 6 (IL6), IL6 (gene 3569); assay: LTEA_HepaRG_IL6: Life Technologies and Expression Analysis (LTEA) Assay for Interleukin 6 (IL6) using HepaRG (AID 2283509)
In short: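 Transcript levels, normalized to three housekeeping genes, were quantified by qRT-PCR after 48 h chemical treatment of HepaRG cells. Eight-point half-log series from 100 uM in 0.5% DMSO, duplicates. Fitted both directions against DMSO baseline.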

[12] = read-out: Interleukin 6 Receptor (IL6R), IL6R (gene 3570); assay: LTEA_HepaRG_IL6R: Life Technologies and Expression Analysis (LTEA) Assay for Interleukin 6 Receptor (IL6R) using HepaRG (AID 2283510)
In short: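 In this HepaRG screen, test chemicals act on cells for 48 h at up to 100 uM (eight half-log points, duplicate wells). IL6R expression is quantified by qRT-PCR after normalization to ACTB, GAPDH and POLR2A, with DMSO as baseline.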

[13] = read-out: Potassium channel subfamily K member 1 (KCNK1), KCNK1 (gene 3775); assay: LTEA_HepaRG_KCNK1: Life Technologies and Expression Analysis (LTEA) Assay for Potassium channel subfamily K member 1 (KCNK1) using HepaRG (AID 2283511)
In short: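 KCNK1 transcript measured by TaqMan qRT-PCR against three housekeeping genes, after HepaRG cells were treated 48 h with eight half-log concentrations (top 100 uM, 0.5% DMSO). Curves fitted bidirectionally relative to vehicle.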

[14] = read-out: Keratin 19 (KRT19), KRT19 (gene 3880); assay: LTEA_HepaRG_KRT19: Life Technologies and Expression Analysis (LTEA) Assay for Keratin 19 (KRT19) using HepaRG (AID 2283512)
In short: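 Differentiated HepaRG cells in serum-free induction medium, exposed 48 h in duplicate to 8 half-log concentrations up to 100 uM in 0.5% DMSO. KRT19 mRNA by qRT-PCR, normalized to ACTB, GAPDH, POLR2A; bidirectional fit vs DMSO.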

[15] = read-out: Lipase C (LIPC), LIPC (gene 3990); assay: LTEA_HepaRG_LIPC: Life Technologies and Expression Analysis (LTEA) Assay for Lipase C (LIPC) using HepaRG (AID 2283514)
In short: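 LIPC expression was quantified by qRT-PCR against three housekeeping genes (ACTB, GAPDH, POLR2A). Differentiated human HepaRG cells received eight half-log doses (top 100 uM, 0.5% DMSO) in duplicate for 48 h; fitting bidirectional relative to DMSO.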

[16] = read-out: Lipoprotein lipase (LPL), LPL (gene 4023); assay: LTEA_HepaRG_LPL: Life Technologies and Expression Analysis (LTEA) Assay for Lipoprotein lipase (LPL) using HepaRG (AID 2283515)
In short: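 LPL transcript levels quantified by TaqMan qRT-PCR against three housekeeping genes after 48 h chemical treatment of HepaRG cells. Eight-point half-log series from 100 uM in 0.5% DMSO, tested in duplicate; bidirectional fitting versus vehicle.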

[17] = read-out: Insulin-like growth factor-binding protein 1 (IGFBP1), IGFBP1 (gene 3484); assay: LTEA_HepaRG_IGFBP1: Life Technologies and Expression Analysis (LTEA) Assay for Insulin-like growth factor-binding protein 1 (IGFBP1) using HepaRG (AID 2283508)
In short: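 HepaRG cells, plated 48 h then switched to serum-free induction medium, exposed in duplicate for 48 h to 8-point half-log series from 100 uM in 0.5% DMSO. mRNA measured by qRT-PCR, normalized to ACTB/GAPDH/POLR2A; bidirectional fit versus DMSO.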

[18] = read-out: JUN Transcription Factor, JUN (gene 3725); assay: LTEA_HepaRG_JUN: Life Technologies and Expression Analysis (LTEA) Assay for JUN Transcription Factor using HepaRG (AID 2283513)
In short: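 Gene-expression endpoint: JUN mRNA (qRT-PCR, normalized to three reference genes) in HepaRG cultures treated 48 h with chemicals, duplicate wells, 100 uM maximum with half-log dilutions; bidirectional fitting relative to 0.5% DMSO.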

[19] = read-out: Heat shock 70 kDa protein 1 (HSPA1A), gene 3303; assay: LTEA_HepaRG_HSPA1A: Life Technologies and Expression Analysis (LTEA) Assay for Heat shock 70 kDa protein 1 (HSPA1A) using HepaRG (AID 2283502)
In short: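 An oxidative-stress marker readout: HepaRG cells treated 48 h in duplicate with an eight-point series (highest 100 uM) had HSPA1A mRNA quantified by TaqMan qRT-PCR. Activity was fitted in both directions using 0.5% DMSO as baseline.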

Measured: AC50

Sequence of Hypoxia-inducible factor 1-alpha (Homo sapiens) (Q16665 whole entry, looked up): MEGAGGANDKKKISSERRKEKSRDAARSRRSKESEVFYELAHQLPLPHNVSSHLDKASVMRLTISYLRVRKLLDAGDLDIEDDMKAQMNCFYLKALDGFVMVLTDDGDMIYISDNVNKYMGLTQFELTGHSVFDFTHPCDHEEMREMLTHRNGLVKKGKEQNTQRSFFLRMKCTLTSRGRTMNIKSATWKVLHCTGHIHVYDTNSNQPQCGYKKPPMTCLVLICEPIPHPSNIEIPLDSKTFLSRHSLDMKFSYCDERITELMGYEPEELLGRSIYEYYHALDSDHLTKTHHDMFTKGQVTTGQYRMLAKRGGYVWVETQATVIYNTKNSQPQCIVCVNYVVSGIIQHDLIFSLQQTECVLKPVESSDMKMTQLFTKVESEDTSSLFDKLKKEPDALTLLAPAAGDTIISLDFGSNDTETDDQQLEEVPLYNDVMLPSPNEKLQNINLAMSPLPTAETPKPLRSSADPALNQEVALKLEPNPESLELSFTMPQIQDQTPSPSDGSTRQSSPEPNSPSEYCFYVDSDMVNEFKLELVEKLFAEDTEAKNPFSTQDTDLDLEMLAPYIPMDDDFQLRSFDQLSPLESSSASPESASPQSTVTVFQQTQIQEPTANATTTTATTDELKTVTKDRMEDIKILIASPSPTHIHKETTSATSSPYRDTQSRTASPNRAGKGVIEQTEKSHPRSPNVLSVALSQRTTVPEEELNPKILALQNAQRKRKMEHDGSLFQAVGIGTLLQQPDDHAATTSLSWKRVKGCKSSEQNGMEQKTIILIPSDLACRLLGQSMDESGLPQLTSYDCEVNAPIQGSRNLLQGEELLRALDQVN

Cn1cc(-c2ccccc2)c(=O)c(-c2cccc(C(F)(F)F)c2)c1
active: [4] 50 µM
not listed: [17] | [18] | [19]
inactive: all other assays above

O=[N+]([O-])c1ccc(Oc2ccc(Cl)cc2Cl)cc1
active: [3] 27.1 µM | [5] 50 µM | [9] 50 µM | [17] 50 µM | [14] 41.1 µM
not listed: [7] | [18] | [19]
inactive: all other assays above

c1ccc(N=Nc2ccccc2)cc1
not listed: [9] | [19]
inactive: all other assays above

Nc1ccc(Cc2ccc(N)cc2)cc1
not listed: [7] | [17] | [18] | [19]
inactive: all other assays above

Nc1cc(Cl)cc(C(=O)O)c1Cl
not listed: [12] | [17] | [19]
inactive: all other assays above

OCCOCCO
not listed: [7] | [17] | [19]
inactive: all other assays above

CCCCCCCCOC(=O)c1ccc(C(=O)OCCCCCCCC)c(C(=O)OCCCCCCCC)c1
not listed: [7] | [17] | [18] | [19]
inactive: all other assays above

Clc1ccc(C(c2ccc(Cl)cc2)C(Cl)(Cl)Cl)cc1
active: [4] 16.7 µM | [9] 50 µM | [15] 84.5 µM | [16] 50 µM
not listed: [7] | [19]
inactive: all other assays above

Cc1ccc(N=C=O)cc1N=C=O
active: [1] 31.7 µM | [2] 50 µM | [3] 30.3 µM | [4] 50 µM | [8] 68.7 µM | [10] 24 µM | [17] 29.4 µM | [11] 73.5 µM | [14] 23.9 µM | [15] 50 µM | [16] 3.41 µM
inactive: [5] | [6] | HGF (gene 3082) | [9] | [12] | [13]

c1ccc(C2CO2)cc1 (centres undefined)
not listed: [6] | [7] | [17] | [18]
inactive: all other assays above

CCN(CC)N=O
not listed: [1] | [7] | [19]
inactive: all other assays above

CCOc1cccc(C2(N3CCN(c4ccccc4)CC3)CCC(C)CC2)c1 (centres undefined)
not listed: [17] | [18] | [19]
inactive: all other assays above

Nc1ccc(Cl)cc1N
active: [1] 23.1 µM | [2] 27.9 µM | [3] 32.6 µM | [4] 38.8 µM | [8] 34.1 µM | HGF (gene 3082) 33.6 µM | [9] 25 µM | [11] 73.4 µM | [12] 34.2 µM | [14] 33.5 µM | [15] 17.3 µM | [16] 13.2 µM
inactive: [5] | [6] | [10] | [13]
